The text below walks through data of PubChem BioAssay AID651820 (National Center for Advancing Translational Sciences (NCATS), 2012).

Screen size: about 340,000 compounds; about 12,000 (3.5%) were called active. Inconclusive results (about 18%) are left out. This is one part of a sample in which actives are shown more often than they occur. Calls come from the whole dose curve; as a rule, active = well fitted inhibition curve with a large enough effect; inconclusive = small, poorly fitted or top-dose-only effect, or another doubt; inactive = no such curve, though single readings can be large or run the other way.
% is set by controls: 0 for no effect and ±100 for the full control effect.

The nature of this test: qHTS Assay for Inhibitors of Hepatitis C Virus (HCV). To be noted: Huh7.5.1 HCVcc-Cre infection, luciferase reporter, 44 h; series mostly up to 41.8 µM; activity change, negative = inhibition: at the top concentration. The text has this: Hepatitis C virus (HCV) infects about 200 million people in the world. Many infected people progress to chronic liver disease including cirrhosis with a risk of developing liver cancer. To date, there is no effective vaccine for hepatitis C. Current therapy based on interferon is only effective in about half of the patients and is associated with significant adverse effects. The fraction of people with HCV who can complete a successful treatment is estimated to be no more than 10 percent. Recent development of direct-acting antivirals against HCV, such as protease and polymerase inhibitors, is promising but still requires combination with peginterferon and ribavirin for maximal efficacy. In addition, these agents are associated with high rate of resistance and many have significant side effects. Due to the lack of a culture system for infectious HCV, the search for new HCV drugs has been greatly hampered. […] High-throughput screening (HTS) with an infectious HCV system would cover the complete spectrum of potentially druggable targets in all stages of HCV lifecycle, and would have more biological relevance than other cell-based assays. Moreover, targeting several key processes in the viral life cycle may not only increase antiviral efficacy; more importantly, it may also reduce the capacity of the virus to develop resistance to the compound. The goal of this project is to identify novel HCV inhibitors as new therapies for hepatitis C, using a highly sensitive and specific assay platform which is based on a HCV infectious cell culture system established in the laboratory and adapted for high-throughput HCV drug screen. NIH Chemical Genomics Center [NCGC] NIH Molecular Libraries Probe Centers Network [MLPCN] MLPCN Grant: MH095511 Assay Submitter (PI): Jake Liang, NIDDK
The assay will start with plating 1,000 cells/well in 3 µL volume and culture for 4 h. Then 23 nL of compounds from the library collection will be added to each well, followed by adding 2.5 µL of HCVcc-Cre virus (~ 0.5 moi) and further cultured for 44 h before the luciferase assay. A volume of 4.5 µL luciferase substrates will be added to each well and the plates will be incubated at room temperature for 15 min. and then read for 15 sec. for the luciferase activity
A general note: qHTS replaces the single test concentration by a dilution series.
For `Cc1ccc(C)c(C(=O)COC(=O)Cn2[nH]c(=O)c3ccccc3c2=O)c1`, the “activity change, negative = inhibition” value is 6.08% (inactive).

As for `O=C(NN=Cc1ccccc1O)NN=Cc1ccccc1O`, the Potency is 5.01 µM (active).

As to `CCOC(=O)N(Cc1ccccc1)C1CC1`, the “activity change, negative = inhibition” value is 28.4% (inactive).

Turning to `COc1ccc(CS(=O)/C(Cl)=C(/Cl)C(=O)Nc2ccc(OC)nc2)cc1` (stereo not drawn), the Potency is 4.47 µM (active).

In the case of `CC(C)(C)OC(=O)N1CCC(C(=O)Nc2cccc(C(=O)NCCc3ccccc3)c2)CC1`, the Potency was 8.91 µM (active).

For `CC(=O)N1c2ccc(S(=O)(=O)N3CCC(C(=O)NC4CCCCC4C)CC3)cc2CC1C` (stereo not drawn), the “activity change, negative = inhibition” value was 0.0955% (inactive).

For `O=c1oc(-c2ccco2)nc2sc3c(c12)CCCCC3`, the “activity change, negative = inhibition” value was 0.369% (inactive).

For the molecule `CC(C)(C)OC(=O)C[C@@H]1C/C=C\C[C@@H](CC(=O)N(CCO)Cc2ccccc2)C(=O)N[C@H](Cc2ccccc2)COC1=O`, the “activity change, negative = inhibition” value was 14.1% (inactive).

As for `CCC1(C)NC(=O)N(CC(=O)N2CCN(c3cccc(Cl)c3)CC2)C1=O` (stereo not drawn), the “activity change, negative = inhibition” value was 7.91% (inactive).

As for `CCNC(=O)CSc1nc(-c2ccccc2)cs1`, the “activity change, negative = inhibition” value is 9.62% (inactive).

Regarding `COc1cc(F)c(C2=CC(=O)CC(C)(C)C2)cc1F`, the “activity change, negative = inhibition” value was 0.584% (inactive).

With `CCCCN1C(N)=NC[C@@H]1CC1CCCCC1`, the “activity change, negative = inhibition” value was 17% (inactive).

`COc1cc(/C=C/CNC[C@H]2O[C@@H](n3cnc(C(N)=O)n3)[C@H](O)[C@@H]2O)ccc1O`: the “activity change, negative = inhibition” value was 9.64% (inactive).

Take `O=C(CSc1nnc(Nc2ccccc2F)s1)NC1CCCC1`: the “activity change, negative = inhibition” value is -7.98% (inactive).

Take `CCCOc1ccc(Cc2c(Cl)nc(SC)nc2NC)cc1`: the Potency is 2.82 µM (active).

In the case of `Cn1cc(C2OC(=O)c3ccccc32)c2ccccc21` (stereo not drawn), the “activity change, negative = inhibition” value is -11.7% (inactive).

Regarding `O=C(NC1=CC(=O)c2ccccc2C1=O)c1ccccc1`, the Potency is 6.31 µM (active).

As for `CC(=O)N1c2ccc(S(=O)(=O)N3CCCC(C(=O)Nc4cccc(F)c4)C3)cc2CC1C` (stereo not drawn), the Potency was 11.2 µM (active).

With `O=C(Nc1ccc(OC(F)(F)F)cc1)c1ccc2c(c1)no[n+]2[O-]`, the Potency was 31.6 µM (active).

For the molecule `COc1ccc(-n2nc(C(=O)NCC(=O)N3CCC(C(N)=O)CC3)c3ccccc3c2=O)cc1OC`, the “activity change, negative = inhibition” value was 12.3% (inactive).

`Cc1ccc(NC(=O)c2ccccn2)cc1S(=O)(=O)N1CCOCC1`: the “activity change, negative = inhibition” value was -0.0506% (inactive).

On to `COc1ccc(C(=O)OCc2cc(=O)n3ccsc3n2)cc1F`, for which the “activity change, negative = inhibition” value was -17% (inactive).

Consider `Cc1ccc([C@@H]2CC=C(C(=O)O)[C@H](c3cccc(Cl)c3)N2S(=O)(=O)c2ccc(C)cc2)cc1`, for which the “activity change, negative = inhibition” value is 23.6% (inactive).

Consider `O=C(NCc1ccccc1)c1cccc(NC(=O)C2CCCCC2)c1`, for which the activity change, negative = inhibition was -17.2% [at 8.37 µM] (inactive).

Consider `CCOC(=O)CSc1nnc(-c2cccc(Br)c2)o1`, for which the “activity change, negative = inhibition” value was 15.7% (inactive).

As for `Cc1cc(C)cc(NC(=O)C2CCCN(S(=O)(=O)c3ccc4[nH]c(=O)ccc4c3)C2)c1` (stereo not drawn), the “activity change, negative = inhibition” value is -21.5% (inactive).

In the case of `Nc1ccn(CC(=O)N2CCN(c3ccccn3)CC2)c(=O)n1`, the “activity change, negative = inhibition” value is 5% (inactive).

Turning to `CC(=O)C(CC(=O)N1CCCC1)C(=O)Nc1ccc(Cl)cc1` (stereo not drawn), the “activity change, negative = inhibition” value is 6.34% (inactive).

For the molecule `CCC(C)(C)n1nnnc1C(c1ccccc1OC)N1CCSCC1` (stereo not drawn), the “activity change, negative = inhibition” value was 2.53% (inactive).

As for `CCc1cccc(NC(=O)COC(=O)c2cc(=O)c3ccccc3o2)c1`, the “activity change, negative = inhibition” value was 0.189% (inactive).

Take `Cc1ccccc1-c1cc(C(=O)NCc2cccs2)n(CC2CC(c3cccnc3)=NO2)n1` (stereo not drawn): the “activity change, negative = inhibition” value is -8.14% (inactive).

As for `CCCCn1c(N)c(N(CCC(C)C)C(=O)c2ccc(COc3ccccc3)o2)c(=O)[nH]c1=O`, the “activity change, negative = inhibition” value is -10.5% (inactive).

In the case of `CCCOc1ccc(Cc2c(O)nc(SC)[nH]c2=O)cc1C`, the “activity change, negative = inhibition” value was 15.9% (inactive).

For the molecule `COc1ccc(NC(=O)C2=NNC(=O)CC2)cc1S(=O)(=O)N1CCCCC1`, the “activity change, negative = inhibition” value was 10.7% (inactive).

With `NC(=O)Cc1nc2scc(-c3ccc(Cl)cc3)c2c(=O)[nH]1`, the “activity change, negative = inhibition” value is 4.99% (inactive).

As for `O=C(COC(=O)c1ccco1)Nc1ccc(Cl)cn1`, the “activity change, negative = inhibition” value is 7.08% (inactive).

For `COc1cc(C2C(C(=O)c3cccs3)=C(O)C(=O)N2CCN2CCOCC2)ccc1OCCC(C)C` (stereo not drawn), the “activity change, negative = inhibition” value is 3.65% (inactive).

In the case of `CSc1nc(-c2ccccc2)nc(C(Cl)Cl)n1`, the Potency was 3.98 µM (active).

With `O=C1NCCn2nc3ccccc3c21`, the “activity change, negative = inhibition” value is -0.139% (inactive).

In the case of `CN(CCc1ccccc1)C(=O)c1cccc(NC(=O)Cc2cccc(NC(=O)C3CCCN(C(=O)C4CCC4)C3)c2)c1` (stereo not drawn), the Potency is 10 µM (active).

For `Cc1nc2ccc(N)nc2nc1C`, the “activity change, negative = inhibition” value was 25.2% (inactive).

For `CN(C(=O)c1cccc(NC(=O)Cc2ccc(NC(=O)C3CCCN(C(=O)C4CC4)C3)cc2)c1)C1CC1` (stereo not drawn), the “activity change, negative = inhibition” value is 0.531% (inactive).

For the molecule `CCOc1ccccc1C(=O)NCCCn1ccnc1`, the “activity change, negative = inhibition” value is 31.5% (inactive).

Regarding `COC(=O)c1ccc(CSc2ccc(S(=O)(=O)N3CCCCC3)cn2)cc1`, the “activity change, negative = inhibition” value was -14.1% (inactive).

`CC(C)(C)OC(=O)C[C@@H]1C/C=C\C[C@@H](CC(=O)NCCO)C(=O)N[C@H](Cc2c[nH]c3ccccc23)COC1=O`: the “activity change, negative = inhibition” value was 12.1% (inactive).

Turning to `Cc1ccc(/C=C/C(=O)OCC(=O)Nc2cccnc2Cl)cc1`, the “activity change, negative = inhibition” value was -7.92% (inactive).

On to `CCCCN(C(=O)c1cccc(N2C(=O)c3ccccc3C2=O)c1)c1c(N)n(CCCC)c(=O)[nH]c1=O`, for which the “activity change, negative = inhibition” value was 16.2% (inactive).

As for `CCn1c(Cc2ccccc2)nnc1SCc1nc2ccccc2c(=O)[nH]1`, the “activity change, negative = inhibition” value was 1.37% (inactive).

`Cc1ccc(CN(C)CC(=O)Nc2cccc([N+](=O)[O-])c2)o1`: the “activity change, negative = inhibition” value is -24.5% (inactive).

`CC1CCCCC1NC(=O)Cn1cnc2c1c(=O)n(C)c(=O)n2C` (stereo not drawn): the “activity change, negative = inhibition” value is -3.41% (inactive).

As to `CC(=O)c1c(C)[nH]c(C(=O)COC(=O)CCOc2ccc(C)cc2)c1C`, the “activity change, negative = inhibition” value was 21.2% (inactive).

`CC(NC(=O)c1ccccc1)C(=O)Nc1ccccc1` (stereo not drawn): the “activity change, negative = inhibition” value was 22.1% (inactive).

`COc1ccc(S(=O)(=O)NCCCCOc2ccc(Cl)cc2)cc1`: the Potency is 25.1 µM (active).

As for `O=C(CSc1nnc(N2CCOCC2)n1-c1cccc(F)c1)N1CCN(c2ccccn2)CC1`, the “activity change, negative = inhibition” value is 2.86% (inactive).

On to `O=C(c1ccc2c(c1)C(=O)N(c1ccc(Cl)cc1)C2=O)N1CCN(c2ccccn2)CC1`, for which the “activity change, negative = inhibition” value was -1.51% (inactive).

In the case of `O=C(NC(Nc1nc2ccc([N+](=O)[O-])cc2s1)(C(F)(F)F)C(F)(F)F)c1ccccc1`, the Potency was 0.562 µM (active).

Consider `Cc1ccccc1SCC(=O)OCC(=O)N1CC(=O)Nc2ccccc21`, for which the “activity change, negative = inhibition” value is 7.25% (inactive).

On to `COc1ccc(-c2nn(-c3ccccc3)cc2/C=N/Nc2ccccn2)cc1OC`, for which the Potency was 10 µM (active).

Take `CSc1ccccc1C(=O)OCC(=O)N1CCN(C(C)=O)CC1`: the “activity change, negative = inhibition” value was 5.57% (inactive).

For the molecule `Cc1cc(C)cc(-c2nnc(SCC(=O)NC3CC3)o2)c1`, the “activity change, negative = inhibition” value is 0.418% (inactive).

For the molecule `O=C(COc1ccccc1F)NNC(=O)c1cc(Br)ccc1Cl`, the “activity change, negative = inhibition” value was 15.1% (inactive).

Turning to `CCOc1ccc(S(=O)(=O)N2CCN(C(=S)NCC3CCCO3)CC2)cc1` (stereo not drawn), the activity change, negative = inhibition was -4.09% [at 8.37 µM] (inactive).

As for `O=C(CCNS(=O)(=O)c1ccc(Br)cc1)NCC1CCCO1` (stereo not drawn), the “activity change, negative = inhibition” value is 9.8% (inactive).
